Measurements from the supplement of paper PMC13380429.

Tested on: Vero E6 infected with SARS-CoV-2
Assay: inhibition of SARS-CoV-2 cytopathic effect; higher = more antiviral protection, active = above 15
Settings: 48 h

Measured: inhibition of SARS-CoV-2 cytopathic effect

Nc1ncnc2c1ncn2[C@@H]1O[C@H](CO)C[C@H]1O [cordycepin]
inactive: 1 nM -1.1% | 8.33 nM 0.92% | 100 nM 1.03% | 833.33 nM -0.81% | 10000 nM -3.28%

COc1cccc([C@@H](C)NCCCc2ccccc2Cl)c1 [tecalcet]
inactive: 1 nM 1.64% | 8.33 nM 1.12% | 100 nM 3.52% | 833.33 nM -0.64% | 10000 nM -3.1%

CCOc1ccc(Cc2cc([C@]34OC[C@](CO)(O3)[C@@H](O)[C@H](O)[C@H]4O)ccc2Cl)cc1 [ertugliflozin]
inactive: 1 nM -4.37% | 8.33 nM -4.65% | 100 nM -2.3% | 833.33 nM -0.17% | 10000 nM 0.59%

Cc1onc(O)c1C[C@@H](N)C(=O)O (racemic)
inactive: 1 nM 0.825% | 8.33 nM 1.39% | 100 nM 2.15% | 833.33 nM 2.51% | 10000 nM 1.4%

Nc1ccc(C(=O)NCC(=O)O)cc1 [4-aminohippuric-acid]
inactive: 1 nM -2.16% | 8.33 nM -0.24% | 100 nM -0.14% | 833.33 nM 0.71% | 10000 nM -1.9%

Nc1nnc(-c2cccc(Cl)c2Cl)c(N)n1 [lamotrigine]
inactive: 1 nM -2.3% | 8.33 nM -2.08% | 100 nM -1.73% | 833.33 nM -0.07% | 10000 nM 0.08%

O=C1c2c(O)cccc2C([C@@H]2O[C@H](CO)[C@@H](O)[C@H](O)[C@H]2O)c2cc(CO)cc(O)c21 (stereo not given in full) [aloin]
inactive: 1 nM -0.62% | 8.33 nM 0.1% | 100 nM -0.43% | 833.33 nM 1.27% | 10000 nM 1.29%

O=C(O)Cc1cccnc1C(=O)O [homoquinolinic-acid]
inactive: 1 nM 3.71% | 8.33 nM -1.17% | 100 nM -11.5% | 833.33 nM 1.81% | 10000 nM 1.14%

COP(=O)(OC)OC(c1ccc(Cl)cc1)P(=O)(OC)OC (stereo not given) [mifobate]
inactive: 1 nM -4.41% | 8.33 nM -10.9% | 100 nM -3.08% | 833.33 nM -2.04% | 10000 nM -5%

Cc1ccc2c(=O)c3ccccc3n(CCCN)c2c1C
inactive: 1 nM 3.67% | 8.33 nM 4.23% | 100 nM -0.41% | 833.33 nM 1.46% | 10000 nM -13.1%

c1ccc(Cn2c(N3CCNCC3)nc3ccccc32)cc1 [lerisetron]
inactive: 1 nM 1.65% | 8.33 nM -0.34% | 100 nM -0.91% | 833.33 nM -3.79% | 10000 nM -5.52%

CC1(C)O[C@@H]2C[C@H]3[C@@H]4CCC5=CC(=O)C=C[C@]5(C)[C@H]4[C@@H](O)C[C@]3(C)[C@]2(C(=O)CO)O1 [desonide]
inactive: 1 nM 1.41% | 8.33 nM 2.82% | 100 nM 5.19% | 833.33 nM 5.19% | 10000 nM 1.37%

CCCCCCCCCCCCCCCC(=O)OC[C@@H](NC(=O)C(Cl)Cl)[C@H](O)c1ccc([N+](=O)[O-])cc1 [chloramphenicol-palmitate]
inactive: 1 nM 0.12% | 8.33 nM 0.68% | 100 nM -1.3% | 833.33 nM -1.25% | 10000 nM 0.57%

CNC(=O)c1c(C)oc2cc(Oc3ncnc4cc(OC)c(OC)cc34)ccc12 [fruquintinib]
inactive: 1 nM 2.39% | 8.33 nM -2.79% | 100 nM -1.12% | 833.33 nM -3.32% | 10000 nM -0.11%

CCCCCOC(=O)Nc1nc(=O)n([C@@H]2O[C@H](C)[C@@H](O)[C@H]2O)cc1F [capecitabine]
inactive: 1 nM -2.56% | 8.33 nM 0.42% | 100 nM -1.36% | 833.33 nM -0.59% | 10000 nM -1.14%

O=C(O)C(=O)c1cn(Cc2ccccc2)c2ccc(-c3ccc(OC(F)(F)F)cc3)cc12 [tiplaxtinin]
inactive: 1 nM 2.16% | 8.33 nM 2.56% | 100 nM 3.44% | 833.33 nM 2.13% | 10000 nM 4.09%

COc1cc(C(C)=O)ccc1O [apocynin]
inactive: 1 nM 0.03% | 8.33 nM -1.17% | 100 nM -2.23% | 833.33 nM -0.09% | 10000 nM 1.17%

Nc1ccc([As](=O)(O)O)cc1 [arsanilic-acid]
inactive: 1 nM 0.07% | 8.33 nM 1.05% | 100 nM -1.33% | 833.33 nM -2.25% | 10000 nM -0.8%
